Assay results reported in PubChem BioAssay (EPA / NIEHS).
Records with an inconclusive call do not appear. Calls of active or inactive are those of the source. How the source made its calls, unless noted: active means hit-call score of the fitted dose curve at least 0.9, where 1 is the maximum; inconclusive means response in the unintended direction; inactive means score below 0.9.

Columns and labels:
[1] = CCTE_Mundy_HCI_Cortical_Synap_Neur_Matur_CellBodySpotCount: CCTE's Synaptogenesis and Neurite Maturation Assay in rat cortical cells for Cell Body Spot Count, Mundy Lab (AID 2284223; active means hit-call score of the fitted dose curve at least 0.9, where 1 is the maximum; inactive means score below 0.9)
Procedure, shortened: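 Synapse number at neuronal cell bodies was quantified as synaptophysin puncta per neuron in rat cortical cultures exposed from DIV 7 to DIV 12. Values were normalised to DMSO.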

[2] = CCTE_Mundy_HCI_hNP1_Pro_ResponderAvgInten: CCTE's Proliferation Assay in human neuroprogenitor cells, Mundy Lab (AID 2284224);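 further: human neural progenitor cells hNP1 derived from WA09 embryonic stem cells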
Procedure, shortened: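 Human neuroprogenitors (hNP1, WA09 lineage) receive test chemical after 40 to 44 hours of attachment. A four-hour BrdU pulse begins twenty hours later, followed by fixation and high content imaging; signal is referenced to DMSO controls.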

[3] = TAMU_HCS_1.5hr_SingleDonor1434_Cytotoxicity: Cytotoxicity Assessment using High-content Screening (HCS) Fluorescent Imaging for the Texas A&M University (TAMU) 1.5-hr Human Induced Pluripotent Stem Cell (iPSC)-derived Cardiotoxicity Assay (AID 2284234)
Procedure, shortened: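 Human iPSC-derived cardiomyocytes dosed at 0.2, 1, 10, 100 uM final (0.5% DMSO) for 90 min at 37 C. Hoechst 33342-stained nuclei counted by 10x high-content imaging; POD is EC10, a 10% drop in total cell count versus DMSO.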

[4] = TAMU_PeakParms_SingleDonor1434_QT: Texas A&M University (TAMU) 1.5-hr Human Induced Pluripotent Stem Cell (iPSC)-derived Cardiomyocytes Calcium (Ca+2) Flux Assay for Cardiotoxicity: QT (decay-rise ratio) (AID 2284235)
Procedure, shortened: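 iPSC-derived cardiomyocytes (single donor 1434) dosed at 0.2, 1, 10, 100 uM final in 0.5% DMSO, 90 min at 37C. Ca2+ flux fluorescence decay/rise ratio; EC05 (5% increase versus DMSO) as POD, excluding beat-arrest and severe-notch data.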

[5] = CCTE_Mundy_HCI_Cortical_NOG_NeuronCount: CCTE's Neurite Outgrowth Assay in rat cortical cells for Neuron Count, Mundy Lab (AID 2284236);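 further: neurons counted by imaging betaIII-tubulin and Hoechst stained cortical cells; cells exposed to compound for about 48 hours before fixation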
Procedure, shortened: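 Read-out: neuron number by high-content imaging of betaIII-tubulin (Alexa Fluor-488) and Hoechst-labelled rat primary cortical cells.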

[6] = CCTE_Mundy_HCI_Cortical_NOG_BPCount: CCTE's Neurite Outgrowth Assay in rat cortical cells for Branch Point Count, Mundy Lab (AID 2284237; active means hit-call score of the fitted dose curve at least 0.9, where 1 is the maximum; inactive means score below 0.9;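 on AC50: branch points counted about two days after chemical exposure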)
Procedure, shortened: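 Measured 50.33 h after dosing, this morphology endpoint uses rat primary cortical cultures labelled for betaIII-tubulin. Branch points are quantified by high-content imaging, with DMSO as negative control and baseline.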

[7] = CCTE_Mundy_HCI_hNP1_Casp3_7: CCTE's Caspase-Glo 3/7 Assay in human neuroprogenitor cells for Apoptosis, Mundy Lab (AID 2284240; active means hit-call score of the fitted dose curve at least 0.9, where 1 is the maximum; inactive means score below 0.9)
Procedure, shortened: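 Neuroepithelial-lineage stem cells from WA09 embryonic cells were treated with chemicals after 40–44 h of culture. Twenty-four hours later, caspase-3/7 activation was detected luminescently after a 30 min room-temperature reagent step, with DMSO as baseline.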

[8] = CCTE_Mundy_HCI_hNP1_CellTiter: CCTE's Cell Titer-Glo 2 Assay in human neuroprogenitor cells for Viability, Mundy Lab (AID 2284241);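 on AC50: a hit is a drop in ATP luminescence versus DMSO meaning reduced viability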
Procedure, shortened: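 Measures ATP content in human neural progenitors derived from WA09 embryonic cells. Read-out at 26.5 hours after dosing, with DMSO serving as the negative control and baseline.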

[9] = CCTE_Mundy_HCI_Cortical_Synap_Neur_Matur_NeuronCount: CCTE's Synaptogenesis and Neurite Maturation Assay in rat cortical cells for Neuron Count, Mundy Lab (AID 2284242);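 on AC50: neuron number from Hoechst nuclei and MAP2 staining by high-content imaging; hits reduce neuron count versus DMSO baseline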
Procedure, shortened: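 Imaging-based neuron count in rat cortical cultures after chemical exposure from DIV 7 to DIV 12, with AraC added at DIV 5. Activity is fitted relative to DMSO.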

[10] = IUF_NPC2c_oligodendrocyte_migration_120hr: Leibniz Research Institute for Environmental Medicine (IUF) 120-hour Neural Progenitor Cell Migration Assay for Oligodendrocyte Migration (NPC2c) (AID 2284297; active means hit-call score of the fitted dose curve at least 0.9, where 1 is the maximum; inactive means score below 0.9;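 further: O4-positive oligodendrocyte migration distance divided by radial glia migration distance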)
Procedure, shortened: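 Primary hNPC spheres migrating on extracellular matrix, exposed five days to a 7-point dilution series with solvent control. Oligodendrocyte migration was scored by high-content imaging of O4 immunostaining and expressed relative to radial glia distance.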

[11] = IUF_NPC2a_radial_glia_migration_120hr: Leibniz Research Institute for Environmental Medicine (IUF) 120-hour Neural Progenitor Cell Migration Assay for Radial Glia Migration (NPC2a) (AID 2284298; active means hit-call score of the fitted dose curve at least 0.9, where 1 is the maximum; inactive means score below 0.9)
Procedure, shortened: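 In this multiplexed test, fetal hNPC spheres migrate radially on poly-D-lysine/laminin in N2 medium (37C, 5% CO2, pH 7.2-7.6) under continuous compound exposure over five days. Migration is scored at 120 h from automated Hoechst nuclear imaging.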

[12] = IUF_NPC2a_radial_glia_migration_72hr: Leibniz Research Institute for Environmental Medicine (IUF) 72-hour Neural Progenitor Cell Migration Assay for Radial Glia Migration (NPC2a) (AID 2284299; active means hit-call score of the fitted dose curve at least 0.9, where 1 is the maximum; inactive means score below 0.9)
Procedure, shortened: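 Migration out of plated human neural progenitor spheres is scored at 72 h as the distance in um from the sphere core edge to the edge of the migration area. Values are the mean of four manual measurements per well, normalised to DMSO.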

[13] = IUF_NPC2b_neuronal_migration_120hr: Leibniz Research Institute for Environmental Medicine (IUF) 120-hour Neural Progenitor Cell Migration Assay for Neuron Migration (NPC2b) (AID 2284300; active means hit-call score of the fitted dose curve at least 0.9, where 1 is the maximum; inactive means score below 0.9)
Procedure, shortened: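 Neurons identified by TUBB3 immunostaining and Hoechst nuclei; migration distance measured automatically on fixed wells at 120 h, normalized to glia migration. Exposure spanned five days of differentiation in N2 medium, seven test concentrations.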

[14] = IUF_NPC3_neuronal_differentiation_120hr: Leibniz Research Institute for Environmental Medicine (IUF) 120-hour Neuronal Differentiation Assay (NPC3) (AID 2284301; active means hit-call score of the fitted dose curve at least 0.9, where 1 is the maximum; inactive means score below 0.9)
Procedure, shortened: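 Primary human fetal neural progenitor spheres (GW 16-19, 0.3 mm) plated on poly-D-lysine/laminin in N2 medium, exposed from day 0 for 120 h with half-medium refresh at day 3. TUBB3+ cells as percent of Hoechst nuclei in migration area; DMSO baseline.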

[15] = IUF_NPC4_neurite_length_120hr: Leibniz Research Institute for Environmental Medicine (IUF) 120-hour Neuronal Morphology Assay for Neurite Length (NPC4) (AID 2284302; active means hit-call score of the fitted dose curve at least 0.9, where 1 is the maximum; inactive means score below 0.9)
Procedure, shortened: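 Human fetal cortex (GW 16-19) neural progenitor spheres, 0.3 mm, were plated on poly-D-lysine/laminin in N2 differentiation medium and exposed from day 0 for 120 h, half-feeding at day 3. Mean TUBB3+ neurite length (µm) came from skeletonized images, relative to DMSO.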

[16] = IUF_NPC4_neurite_area_120hr: Leibniz Research Institute for Environmental Medicine (IUF) 120-hour Neuronal Morphology Assay for Neurite Area (NPC4) (AID 2284305)
Procedure, shortened: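 Human fetal cortex-derived neural progenitor spheres (0.3 mm, GW 16-19) plated on poly-D-lysine/laminin in N2 differentiation medium and exposed from day 0 for 120 h across 7 concentrations plus solvent control. Neurite area is mean pixel area per TUBB3-positive neuron via skeletonization, analysed relative to DMSO.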

[17] = IUF_NPC2-5_cytotoxicity_72hr: Cytotoxicity Assessment at 72 hours in the Leibniz Research Institute for Environmental Medicine (IUF) Neural Progenitor Cell Migration and Differentiation Assay for Cytotoxicity (NPC2-5) (AID 2284306);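 further: LDH release into supernatant measured by resorufin fluorescence marking membrane damage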
Procedure, shortened: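 Human fetal (GW 16-19) neural progenitor spheres, 0.3 mm, plated on poly-D-lysine/laminin in N2 differentiation medium and exposed from day 0 to 7 concentrations plus solvent control (DMSO ≤0.1%). LDH-dependent resazurin-to-resorufin fluorescence in supernatant at 72 h.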

[18] = IUF_NPC2-5_cytotoxicity_120hr: Cytotoxicity Assessment at 120 hours in the Leibniz Research Institute for Environmental Medicine (IUF) Neural Progenitor Cell Migration and Differentiation Assay (NPC2-5) (AID 2284307);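 on AC50: LDH released into supernatant as membrane damage marker via resorufin fluorescence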
Procedure, shortened: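 Fluorescence (RFU) from LDH-driven resazurin reduction in medium supernatants measured loss of membrane integrity after 120 h of compound exposure of differentiating primary human neural progenitor spheres on an extracellular matrix.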

[19] = IUF_NPC2-5_cell_number_120hr: Cell Number Assessment at 120 hours in the Leibniz Research Institute for Environmental Medicine (IUF) Neural Progenitor Cell Migration and Differentiation Assay (NPC2-5) (AID 2284308; active means hit-call score of the fitted dose curve at least 0.9, where 1 is the maximum; inactive means score below 0.9;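 further: count of Hoechst-stained nuclei in migration zone around plated human neural progenitor spheres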)
Procedure, shortened: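 Cell number is taken as all Hoechst-positive nuclei detected in the area into which cells migrate out of the sphere, scored at 120 h and referenced to DMSO solvent control, which was kept at no more than 0.1%.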

[20] = IUF_NPC5_oligodendrocyte_differentiation_120hr: Leibniz Research Institute for Environmental Medicine (IUF) 120-hour Oligodendrocyte Differentiation Assay (NPC5) (AID 2284304);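 further: primary human fetal neural progenitor spheres plated to migrate and differentiate; share of O4-positive cells among Hoechst nuclei found by CNN image analysis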
Procedure, shortened: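 Human primary NPC neurospheres migrating and differentiating on laminin for 120 h under continuous compound exposure (serial dilution, solvent control). Endpoint: percent O4+ oligodendrocytes among Hoechst nuclei, detected by CNN image analysis, with DMSO as negative control.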

CC/C(=C(/CC)c1ccc(O)cc1)c1ccc(O)cc1
outcome [1]: inactive
outcome [2]: inactive
AC50 [3]: 50 µM (active)
outcome [4]: inactive
AC50 [5]: 28.9 µM (active)
AC50 [6]: 12.8 µM (active)
AC50 [7]: 26.5 µM (active)
AC50 [8]: 29.7 µM (active)
AC50 [9]: 14 µM (active)

c1ccc2ccccc2c1
outcome [3]: inactive
outcome [4]: inactive

CN1C(=O)CC[C@H]1c1cccnc1
outcome [1]: inactive
outcome [6]: inactive
outcome [7]: inactive
outcome [8]: inactive
outcome [9]: inactive

CCCOC(=O)c1cc(O)c(O)c(O)c1
outcome [3]: inactive
AC50 [4]: 22.1 µM (active)

CN(C)c1ccc(C(=C2C=CC(=[N+](C)C)C=C2)c2ccc(N(C)C)cc2)cc1
AC50 [3]: 4.8 µM (active)
AC50 [4]: 0.352 µM (active)

Oc1ccccc1
outcome [1]: inactive
outcome [6]: inactive
outcome [7]: inactive
outcome [8]: inactive

O=C1O[C@H]([C@@H](O)CO)C(O)=C1O
outcome [1]: inactive
outcome [5]: inactive
outcome [6]: inactive
outcome [7]: inactive
outcome [8]: inactive
outcome [10]: inactive
outcome [11]: inactive
outcome [12]: inactive
outcome [13]: inactive
outcome [14]: inactive
outcome [15]: inactive
outcome [16]: inactive
outcome [17]: inactive
outcome [18]: inactive
outcome [19]: inactive

CC(C)(c1cc(Br)c(O)c(Br)c1)c1cc(Br)c(O)c(Br)c1
AC50 [3]: 84.8 µM (active)
AC50 [10]: 3.61 µM (active)
AC50 [11]: 3.14 µM (active)
AC50 [12]: 3.76 µM (active)
AC50 [13]: 5.12 µM (active)
AC50 [14]: 5.06 µM (active)
AC50 [15]: 3.33 µM (active)
AC50 [20]: 0.628 µM (active)
AC50 [16]: 5.13 µM (active)
AC50 [17]: 4.45 µM (active)
AC50 [18]: 3.04 µM (active)
AC50 [19]: 2.79 µM (active)
